# An excerpt weighted towards active compounds, which were near 1.7% of everything screened.
# pAkt inh = HTS Assay for Inhibitors of Akt Phophorylation: Primary Screen. activity change, % for hits at 50 µM. 0.32% of 360,000 active. Neuro2A IGF-stimulated pAkt S473 HTRF, 20 min; stronger effect = lower value; in the data active = activity change below about -80%; inconclusive = mostly about -51% to -80%
#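 Neuro2A cells in DMEM with 0.5% FBS, overnight at 37 deg C, given compound at single 50 µM final, then IGF (6 nM final) for 20 min at 37 deg C. Lysed; phospho-Akt Ser473 by HTRF after 24 h, 665/615 ratio.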
# hERG WT inh = qHTS for Inhibitors of KCHN2 3.1: Wildtype qHTS | U2OS, BacMam KCNH2, thallium flux FluxOr; stronger effect = lower value | activity change, % at 1.84 µM | 0.37% of 340,000 active;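 active = maximum activity change below -70%; inconclusive = maximum activity change between -70% and -50%; inactive = maximum activity change above -50%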
# Target sequence (Q12809 whole entry, looked up): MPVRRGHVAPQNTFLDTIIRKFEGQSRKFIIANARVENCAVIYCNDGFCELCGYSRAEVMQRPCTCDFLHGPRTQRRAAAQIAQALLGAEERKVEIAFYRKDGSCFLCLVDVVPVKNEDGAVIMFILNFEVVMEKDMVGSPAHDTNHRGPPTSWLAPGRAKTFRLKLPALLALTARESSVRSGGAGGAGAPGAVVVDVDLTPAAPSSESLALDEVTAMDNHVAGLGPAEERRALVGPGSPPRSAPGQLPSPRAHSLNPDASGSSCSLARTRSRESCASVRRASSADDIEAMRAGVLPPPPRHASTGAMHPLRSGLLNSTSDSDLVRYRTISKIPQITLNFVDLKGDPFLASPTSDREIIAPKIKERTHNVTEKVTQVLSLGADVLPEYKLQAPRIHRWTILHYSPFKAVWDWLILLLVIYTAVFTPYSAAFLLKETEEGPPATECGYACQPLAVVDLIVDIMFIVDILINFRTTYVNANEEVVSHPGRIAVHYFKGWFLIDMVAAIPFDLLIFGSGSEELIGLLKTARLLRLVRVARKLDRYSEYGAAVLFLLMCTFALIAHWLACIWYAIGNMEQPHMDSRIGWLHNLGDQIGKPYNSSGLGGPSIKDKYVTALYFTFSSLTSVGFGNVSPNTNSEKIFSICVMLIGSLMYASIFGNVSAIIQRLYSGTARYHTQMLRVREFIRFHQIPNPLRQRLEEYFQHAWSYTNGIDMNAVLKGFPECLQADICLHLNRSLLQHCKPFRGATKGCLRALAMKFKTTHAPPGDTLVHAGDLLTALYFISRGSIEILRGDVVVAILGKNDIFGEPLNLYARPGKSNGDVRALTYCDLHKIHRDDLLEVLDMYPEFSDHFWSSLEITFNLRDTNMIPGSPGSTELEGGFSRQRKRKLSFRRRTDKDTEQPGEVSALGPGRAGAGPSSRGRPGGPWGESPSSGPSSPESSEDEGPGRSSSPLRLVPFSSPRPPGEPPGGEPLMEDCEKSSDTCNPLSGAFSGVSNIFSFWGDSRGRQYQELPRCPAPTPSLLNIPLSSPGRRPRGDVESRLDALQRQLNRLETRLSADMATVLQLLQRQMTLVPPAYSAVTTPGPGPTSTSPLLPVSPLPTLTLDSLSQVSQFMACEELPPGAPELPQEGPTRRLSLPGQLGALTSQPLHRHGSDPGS
#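 U2OS cells transduced with wild-type KCNH2 virus are loaded with FluxOr dye for 45 min, and thallium flux is measured in kinetic reads before and after stimulation buffer. Rate constants are normalized to DMSO controls.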
# RXFP1 antagonist = qHTS Assay for Antagonists of the Relaxin Receptor RXFP1; Relaxin receptor 1 (Homo sapiens), Q9HBX9; HEK293-RXFP1, relaxin-stimulated cAMP HTRF, 30 min; stronger effect = lower value; activity change, negative = inhibition, % at 57.5 µM; 0.59% of 350,000 active;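 active = activity change of -60% or lower, but not beyond a set lower limit; inconclusive = change between -60% and -40%, or beyond the set limit; inactive = change above -40%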
# RXFP1 ag = qHTS Assay for Agonists of the Relaxin Receptor RXFP1. HEK293T-RXFP1 cAMP TR-FRET, 30 min; response scale: percent of porcine relaxin response, buffer zero. Potency, µM (top dose mostly 57.5 µM), usual class: activators. Relaxin receptor 1 (Homo sapiens), Q9HBX9. 0.3% of 370,000 active; active = well fitted activation curve with a large enough effect; inconclusive = small, poorly fitted or top-dose-only effect; note: nearly all actives have a fitted effect of over 60% in size
#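 HEK293T cells stably expressing RXFP1 were pretreated with the PDE4 inhibitor Ro 20174, exposed to compounds for 30 min at 37C, lysed, and cAMP was read by TR-FRET. Data normalized to buffer (basal) and 29 nM porcine relaxin (100%).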
# KCNH2 3.1 inh = qHTS for Inhibitors of KCHN2 3.1: Mutant qHTS; U2OS KCNH2 3.1, thallium flux FluxOr; stronger effect = lower value; activity change, % (tested at about 1.8 µM); 0.95% of 340,000 active; AID 720553, 2013;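 active = maximum activity change below -70%; inconclusive = maximum activity change from -70% to -50%; inactive = maximum activity change above -50%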;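 note: thallium influx rate constant from kinetic fluorescence after stimulation buffer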
#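 Steps: virus added to U2OS suspension (4 h, RT, dark); medium with 10% FBS added, cells plated, 37 C overnight; FluxOr/Red40 loading buffer 45 min RT; stimulation buffer, 2 min kinetic read; rate constant normalized.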
# A number is an active result; n = inactive; u = inconclusive; x = no result shown; ! = not confirmed by another sample.
SMILES,pAkt inh,hERG WT inh,RXFP1 antagonist,RXFP1 ag,KCNH2 3.1 inh
CN1CCC(N(C)C(=O)c2cc(S(=O)(=O)N3CCOCC3)ccc2Cl)CC1,n,n,n,x,n
O=C(CN1CCOCC1)Nc1ccc(Br)cc1,n,n,n,n,n
C[C@@H](C(=O)Nc1ccc2ccccc2c1)[C@H]1C[C@]1(C)[C@H](NC(=O)c1cccnc1)c1ccccc1,n,n,x,n,n
COc1ccccc1C1c2ccc3ccccc3c2Oc2ncn(CCN(C)C)c(=N)c21 (stereo not drawn),n,n,-79,n,n
CCn1ncc(CN2CCC(n3nccc3NC(=O)c3ccccc3Cl)CC2)c1C,n,n,n,x,n
CN(CC(=O)Nc1ccc(N2CCOCC2)cc1)C(=O)C12CC3CC(CC(C3)C1)C2,n,n,n,n,-73
Cn1c(CCN2CCN(c3ccccn3)CC2)nc2cc(NS(=O)(=O)c3ccccc3)ccc21,n,n,n,n,-76.3
CCn1c(NCc2ccc3c(c2)OCO3)nc2ccccc21,-106%,n,n,n,n
O=C(/C=C/c1ccccc1)Nc1ccc(N2CCCCC2)cc1,n,n,n,n,-81
COc1ccc2c(c1)c(CC(=O)NCc1cc([N+](=O)[O-])ccc1O)c(C)n2C(=O)c1ccc(Cl)cc1,n,n,-84,n,n
CC(/C=N/NC(=O)c1ccc(CN2c3cccc4cccc(c34)S2(=O)=O)cc1)c1ccccc1 (stereo not drawn),n,n,n,n,-84
COc1ccc(NC(=O)c2cc3sccc3n2Cc2ccc(F)cc2)cc1OC,n,-249.1,n,n,n
CCn1c(SCC(=O)Nc2ccccc2C(=O)OC)nnc1-c1cccc(C)c1,n,n,n,n,-171
CCOC(=O)c1ccccc1NC(=O)CSc1ncc(CO)n1Cc1ccc(C)cc1,x,x,n,n,x
CCOC(=O)C1=C(C)Nc2ccccc2N=C1NC(=O)c1oc2ccccc2c1COC,n,n,n,n,n
CC(C)Cn1c(C(C)C)nc([N+](=O)[O-])c1Sc1ccc(Cl)cn1,n,n,n,n,n
COc1cc(C)ccc1OCC(=O)OCC(=O)c1[nH]c(C)c(C(C)=O)c1C,n,n,n,x,n
Cc1ccc(NC(=O)C(C)N2CCc3ccccc3C2)cc1 (stereo not drawn),n,n,n,n,-115
COc1ccccc1/C=C/C(=O)NCc1cccnc1,n,n,n,n,-100.6
O=C(N=C1SC2CS(=O)(=O)CC2N1c1ccc(Br)cc1F)C1CC1 (stereo not drawn),n,-156,n,n,n
COC(=O)c1ccc(COC(=O)CCNS(=O)(=O)c2ccc(C)c(C)c2)cc1,n,n,n,n,n
CN(C(=S)NC(=O)c1ccc(F)cc1)C1CCCCC1,n,n,n,n,n
CC1(C)CC(=O)CC2(C1)NCC(c1ccccc1)c1c2[nH]c2ccccc12 (stereo not drawn),n,-74.9,n,n,-101.6
O=C(CCN1CCOCC1)c1ccc2c(c1)OCCO2,x,n,n,n,n
CCOC(=O)C1(Cc2cccc(OC)c2)CCN(Cc2cccc3c2OCO3)CC1,n,n,-94.5,n,n
SMILES,pAkt inh,hERG WT inh,RXFP1 antagonist,RXFP1 ag,KCNH2 3.1 inh
CCC(CC)C(=O)c1c[nH]c(C(=O)N2CCN(c3ccc(OC)cc3)CC2)c1,n,n,n,n,n
O=c1[nH]nc(-c2ccc(F)cc2)cc1Cc1ccccn1,n,n,n,n,n
C/C(=N\NC(=O)c1ccc(F)cc1)c1cccc(NC(=O)c2ccco2)c1,-95.5%,n,n,n,n
Cc1ccc(NC(=O)Cn2nc(C)c3ccccc3c2=O)cc1,n,n,n,n,n
COCCNc1c2c(nc3c(-c4ccccc4)c(C)nn13)CCC2,n,n,n,n,n
O=C(c1ccccc1)c1ccccc1N/C=C/c1nnnn1-c1ccccc1,n,n,n,n,n
Cc1ccc(OCc2nnc(N)s2)cc1,n,n,n,n,n
O=C(N/N=C/c1cc2c3c(c1O)CCCN3CCC2)c1ccccc1O,n,n,-76.2,n,n
Cc1cc2nc(-c3ccco3)c(CC(C)(C)C)n2c(C)c1Br,n,x,x,x,x
C/C=C/c1ccc(OCC(=O)O)c(OC)c1,n,n,n,n,n
CC1(C)CC2CC(C)(CN2CC(O)COc2ccccc2)C1 (stereo not drawn),n,n,n,n,n
CCCCCCCN1C2=NCCCN2c2ccccc21,n,n,n,n,-80.2
CN(CCC(=O)Nc1ccc(Cl)cc1)Cc1ccccc1,n,n,n,n,-76
O=C(Nc1ccnn1C1CCN(C/C=C/c2ccccc2)CC1)c1ccccc1Cl,n,-107,n,n,-107
O=C(Nc1cccnc1Cl)c1ccc(Cl)cc1,n,n,-63.2,n,n
CC(C)c1ccc(C2NC(C(=O)O)CS2)cc1 (stereo not drawn),-105%,n,n,n,n
CSc1cccc(CN2CCC(CO)(Cc3ccccc3)CC2)c1,n,n,n,n,n
O=C1Nc2cc(C(=O)N3CCOCC3)ccc2S/C1=C/c1ccccc1F,n,n,n,x,n
CCN1CCN(c2oc(COc3ccc(-c4ccccc4)cc3)nc2C#N)CC1,n,n,n,n,-71.2
O=C(N=C1SC2CS(=O)(=O)CC2N1c1ccc(Br)cc1Cl)C1CC1 (stereo not drawn),n,n,n,n,n
CC(=O)c1cccc(NC(=O)c2nc3ccccc3n(C)c2=O)c1,x,x,n,16µM,x
CCCCN(Cc1cc2cc(OC)ccc2[nH]c1=O)C(=O)c1ccco1,-93%,n,n,n,n
COc1ccc(CCNC(=O)c2ccnc(C(C)(C)C)c2)cc1OC,n,n,n,x,n
O=C(Nc1ccccc1N1CCN(C(=O)c2ccc(Cl)cc2)CC1)c1ccc([N+](=O)[O-])o1,n,-94,n,n,-93
Cc1cc(NC(=O)CSc2nnc(-c3ccccc3C)n2C)no1,n,n,n,n,n
COc1cccc2[nH]c3c(Cl)ncnc3c12,n,-184,n,n,n
CCCCn1c(CCC)nc([N+](=O)[O-])c1Sc1ccc(Cl)cn1,-114%,n,n,n,n
c1ccc(OCCSc2nnnn2C2CCCCC2)cc1,-111.7%,n,n,n,n
